MBNL1 CUG block: qHTS Assay for Inhibitors of MBNL1-poly(CUG) RNA binding | TR-FRET MBNL1-His/biotin-(CUG)12 binding, 665/545 ratio | AID 2675, 2010 | Muscleblind-like protein 1 (Homo sapiens), Q9NR56 | 280,000 tested, 0.036% active | Potency, µM (doses to about 57.5 µM), for inactives: at the highest dose activity change, negative = inhibition, hits mostly inhibitors; active = well fitted inhibition curve with a large enough effect in the signal ratio, with a control signal flat, not every such curve was filed as active; inconclusive = small, poorly fitted or top-dose-only effect, or effect the other way, or a change in a side signal; inactive = no such curve, though single readings can be large or run the other way; the % refers to the signal ratio; also: potency is read from the fitted curve at half-maximal effect; % is scaled to controls: 0 for no effect and ±100 for the full control effect
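Compound titration spanned 92 nM–58 uM against the MBNL1-His/biotin-(CUG)12 complex. After 60 min at room temperature with 5 nM streptavidin-XL665 and 0.055 ng/ul terbium anti-His, ratiometric 665/545 nm emission (Ex 340 nm) normalized to controls.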
D3 ag: qHTS of D3 Dopamine Receptor Agonist: qHTS | D(3) dopamine receptor (Homo sapiens), P35462 | D3R DiscoveRx beta-arrestin cells, luminescence, 90 min | max activation, % | 410,000 tested, 0.58% active | AID 652048, 2013; in the data active = max activation above about 30%; also: 0% is about no effect
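Cells at 1500/well, incubated overnight, then treated with pinned compounds (dopamine as control) for 90 min at 37 degrees C. DiscoveRx reagent added for 30 - 60 minutes at room temperature; luminescence read.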
PTHR1 agonist: qHTS for PTHR1 Agonists: Primary Screen; Parathyroid hormone/parathyroid hormone-related peptide receptor (Homo sapiens), Q03431; HEK293 GP2 PTHR1 cells, GloSensor cAMP luminescence, 1 h; Potency, µM (doses to about 115 µM), for inactives: at the top dose activation, most hits filed as activators; 410,000 tested, 0.075% active; also: potency is read from the fitted curve at half-maximal effect; nearly all actives have a fitted effect of over 55% in size
Target sequence (Q03431 whole entry, looked up): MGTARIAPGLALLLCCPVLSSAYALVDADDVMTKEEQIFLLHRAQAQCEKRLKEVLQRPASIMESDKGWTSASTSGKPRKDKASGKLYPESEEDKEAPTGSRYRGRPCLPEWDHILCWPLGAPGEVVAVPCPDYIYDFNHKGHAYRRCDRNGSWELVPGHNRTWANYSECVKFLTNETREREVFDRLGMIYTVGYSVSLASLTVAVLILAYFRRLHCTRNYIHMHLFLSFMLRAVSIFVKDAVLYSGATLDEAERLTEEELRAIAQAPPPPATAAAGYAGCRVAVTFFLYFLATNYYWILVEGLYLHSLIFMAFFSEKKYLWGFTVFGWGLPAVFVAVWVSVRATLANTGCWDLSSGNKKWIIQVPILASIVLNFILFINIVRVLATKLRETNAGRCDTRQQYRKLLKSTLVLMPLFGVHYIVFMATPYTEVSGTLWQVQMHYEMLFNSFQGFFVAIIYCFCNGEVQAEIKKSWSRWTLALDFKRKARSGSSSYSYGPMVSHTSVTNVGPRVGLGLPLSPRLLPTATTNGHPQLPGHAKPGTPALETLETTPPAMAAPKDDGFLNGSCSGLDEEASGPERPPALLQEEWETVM
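HEK-293-derived GP2 cells expressing PTHR1 and a GloSensor cAMP reporter, 3,000/well, plated overnight, given luciferin plus IBMX (each 0.5 mM as added) for 1 h at 37 °C, then compound for 1 h at 37 °C. Luminescence was read after 15 min at room temperature.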
Integrin act MD: qHTS for Activators of Integrin-Mediated Alleviation for Muscular Dystrophy; alpha7betagal myoblasts, beta-gal FDG fluorescence, 48 h; Potency, µM (series often up to 38.3 µM), for inactives: top-dose activation, actives largely listed as activators; 350,000 tested, 0.064% active;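 also: potency is read from the fitted curve at half-maximal effect; 100% = response of the positive control SU9516; nearly all actives have a fitted effect of over 60% in size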
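Alpha7betagal+/- myoblasts (passage 13) were plated 16-24 hr, then exposed to compounds (1:260 dilution of DMSO stock) for 48 hours at 37C. After MPER lysis, β-galactosidase reporter activity was read as FDG fluorescence (ex 480/em 540) after 30 minutes.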
D3 antag: qHTS of D3 Dopamine Receptor Antagonist: qHTS; D(3) dopamine receptor (Homo sapiens), P35462; D3R cells, DiscoveRx beta-arrestin luminescence, antagonist mode; hits give low values; max response, negative = inhibition, %; 360,000 tested, 2.5% active; in the data active = max response below about -50%; inconclusive = no clear call, values can overlap the other calls; also: % is scaled to controls: 0 for no effect and ±100 for the full control effect
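Cells expressing the human receptor were seeded at 1500 cells/well, incubated overnight at 37 degrees C in 5% CO2, then exposed to library compounds with dopamine controls for 90 minutes at 37 degrees C before luminescent detection.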
CBFb-RUNX1 inh: qHTS Assay for Compounds Blocking the Interaction Between CBF-beta and RUNX1 for the Treatment of Acute Myeloid Leukemia. AlphaScreen CBFb-His/RUNX1-biotin binding, biochemical. Potency, µM (top dose mostly 59.8 µM), for inactives: top-dose activity, negative = inhibition, actives largely listed as inhibitors. 230,000 tested, under 10 active. Runt-related transcription factor 1 (Homo sapiens) + Core-binding factor subunit beta …. AID 1477, 2009; also: % of control where 0% means no effect
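Room-temperature protein-protein interaction test with 30 nM each of His-tagged CBF-beta and biotinylated RUNX1, 15 min with compound, then 90 min with nickel plus streptavidin beads. Signal read in AlphaScreen mode.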
* = called active by the depositor; i = inactive; ? = inconclusive; . = not tested or not shown; [ ] = another dose, or the depositor's remark. In the library only some 2.8% were active in any assay of this set; here they are far more common. Unless noted, calls follow the shape of the dose curve; as a rule, active = well fitted curve in the direction sought with a large enough effect; inconclusive = small, poorly fitted or top-dose-only effect, or another doubt; inactive = no such curve, though single readings can be large; an effect the other way counts as inactive or inconclusive.

SMILES	MBNL1 CUG block	D3 ag	PTHR1 agonist	Integrin act MD	D3 antag	CBFb-RUNX1 inh
COc1ccc2[nH]c(=O)c(CN(c3ccccc3)S(=O)(=O)c3ccccc3)cc2c1	2%	33*	-21%	0%	28	.
COc1cccc(Nc2cc(C)nc3ccccc23)c1	?	-2	15%[57.5 µM]	-6%	-56*	11%
COc1ccc(C(CNC(=O)COc2ccc(Br)cc2F)N2CCCC2)cc1 (stereo not drawn)	-8%	-36	-19%	-17%	-76*	5%
Cc1ccc(C(=O)NC(=S)N(C)C2CCCCC2)cc1	-4%	-1	-26%	-17%	10	.
CN1CCCC(CC2Oc3ccccc3Sc3ccccc32)C1 (stereo not drawn)	-2%	-39	i	-28%	-84*	2%
CCOc1ccc(Cl)cc1S(=O)(=O)N1CCC(C(=O)NC2CC2)CC1	-3%	1	i	16%	5	.
CO[C@@H]1COC(=O)C/C=C\[C@@H](C)[C@H](OC)COC(=O)[C@H](COCc2ccccc2)NC(=O)C/C=C\[C@H]1C	.	.	.	.	.	7%[13.1 µM]
O=C(CSc1nc(-c2cccs2)nc2cc(=O)[nH]n12)Nc1cccc(C(F)(F)F)c1	.	0	-32%	.	.	.
CC(=O)C1=C(c2ccc(Br)cc2)C(=O)c2ccccc2C1=O	21%	-13	-35%	-56%	-87*	-11%
CSCCC(C(=O)Nc1c(C)cccc1C)N1CCN(C/C=C/c2ccccc2)CC1 (stereo not drawn)	.	-12	-17%	.	-81*	.
COc1ccccc1Nc1nc(N)nc(CN2CCC(C)CC2)n1	2%	-14	-1%	16%	-18	-5%
COc1ccccc1NC(=O)CSc1nnc(-c2ccccn2)o1	1%	32*	i	-4%	12	.
O=C(N/N=C/c1ccccn1)c1cc([N+](=O)[O-])cc([N+](=O)[O-])c1	?	-13	-63%	-13%	-78*	?
Cc1ccc(C(NC(=O)NCCCN2CCOCC2)=C(Cl)Cl)cc1F	-4%	0	i	-57%	-75*	4%
Cc1c(C(=O)Nc2cccc(C(F)(F)F)c2)oc2ccc(S(=O)(=O)N3CCC4(CC3)OCCO4)cc12	.	12	-15%	.	.	.
CC(=O)c1c(C)[nH]c(C(=O)OCC(=O)NCC(C)C)c1C	-4%	3	-16%	-9%	10	5%
C/C(CCN1CCCc2nc(C)c(C)cc21)=N\O[C@@H](C)c1cc(-c2c(C)cc(C)cc2C)no1	.	.	.	.	.	7%[13.1 µM]
CN(Cc1ccccc1)S(=O)(=O)c1ccc(C(=O)Nc2nnc(C3CC3)o2)cc1	-4%	-7	-11%	-9%	-63*	-16%
CS(=O)(=O)N(Cc1ccc(C(=O)NC2CCCCC2O)cc1)c1ccccc1 (stereo not drawn)	13%	1	-8%[57.5 µM]	-18%	10	0%
O=[N+]([O-])c1ccc(NN=Cc2ccccc2O)nc1	.	-6	-27%	-25%	-4	.
CC1=C(C(=O)Nc2ccccc2)C(c2cc(Br)ccc2F)n2ncc(C(=O)Nc3ccccc3)c2N1 (stereo not drawn)	.	-6	-10%	.	.	.
COc1ccccc1NC(=O)NCCN1CCN(c2cccc(Cl)c2)CC1	2%	-7	-1%	-11%	-92*	.
O=[N+]([O-])c1cccc(/C=C/c2nc(C=Nc3ccccc3)c(O)o2)c1	2%	31*	-20%[57.5 µM]	-4%[7.66 µM]	31	5%
CCOc1ccc(NS(=O)(=O)c2ccc(C(=O)NCC(c3ccco3)N(C)C)cc2)cc1 (stereo not drawn)	.	-8	i	-9%	1	.
COCC(=O)N1C[C@H](C)[C@H](OC)CN(C)C(=O)c2cc(NC(=O)Nc3cccc(F)c3)ccc2OC[C@@H]1C	.	-3	-28%	.	12	.
SMILES	MBNL1 CUG block	D3 ag	PTHR1 agonist	Integrin act MD	D3 antag	CBFb-RUNX1 inh
C/C(=N\NC(=S)Nc1cccc(C)c1)c1cccc(N)c1	?	-1	i	-2%	-10	-4%
CN1CCN(c2ccc(NC(=O)c3ccc(C(F)(F)F)cc3)cn2)CC1	-10%	-5	-6%	?	-9	-11%
COCCCNC(=S)Nc1ccc(CC(=O)O)cc1	-26%	-4	-58%	12%	-11	-18%
C=CCC[C@@H](CCCCC)OC(=O)/C=C/[C@H](O)[C@@H](O)C[C@@H](O)CC=C	.	6	i	.	54	.
O=C(NCC(c1cccs1)N1CCOCC1)c1cn(-c2ccccc2)nc1-c1ccc(F)cc1 (stereo not drawn)	.	-5	-13%	8%	11	.
CN(C(=O)c1cc(-n2cnnc2)ccc1Cl)c1ccccc1	-15%	2	i	-9%	-2	-1%
Brc1cc2[nH]cnc2c2ccccc12	?	46*	-39%[57.5 µM]	-27%	19	5%
COc1cc(C(CCN2CCCC(C)C2)c2c(OC)cc(OC)c3c2OC(=O)CC3c2ccc(N(C)C)cc2)cc(OC)c1OC (stereo not drawn)	6%	-22	i	17%	-59*	?
COC(=O)c1cc(S(=O)(=O)N2CCN(c3cccc(Cl)c3)CC2)c[nH]1	-4%	-6	-5%	-20%	-1	.
Cn1c(=O)[nH]c(=O)c2c1nc(SCCN1CCOCC1)n2Cc1ccccc1	-6%	-11	-6%	-8%	-70*	8%
Cc1ccc(-c2nc(C(Cl)Cl)c3ccccc3n2)cc1	-3%	-17	-16%	-71%	-60*	5%
C/C(=C\c1ccccc1)CN1CCN(C)CC1	3%	-5	i	14%	-56*	.
CCCCn1c(SCC(=O)NCc2ccccc2)nc2ccc(N3CCOCC3)cc2c1=O	12%	34*	i	-15%	35	-3%
O=C(Nc1ccc2c(c1)OCO2)c1cc(C2CCCCN2C(=O)c2ccccc2)on1 (stereo not drawn)	.	6	i	.	18	.
COc1ccccc1N1CCN(CCCNc2cc(=O)n(C)c(=O)n2C)CC1	1%	-3	-7%	-4%	-62*	?
CC1CCN(CCC(=O)Nc2ccc(Br)cc2)CC1	.	-36	i	-48%	-76*	.
CCNC(=O)C(=O)NCCC1CCCCN1S(=O)(=O)c1cccs1 (stereo not drawn)	.	-10	-16%	-4%	-54*	.
COc1ccc(C(=O)C2CCCN(Cc3ccc4nonc4c3)C2)c(OC)c1 (stereo not drawn)	?	-10	-12%	-34%	-6	11%

Bioassay records: PubChem BioAssay, National Center for Advancing Translational Sciences (NCATS)
